Measurements as given in PubChem BioAssay (NCATS).
Results filed as inconclusive are left out. The source made the active and inactive calls. Unless noted, calls come from the whole dose curve; as a rule, active = well fitted curve in the direction sought with a large enough effect; inconclusive = small, poorly fitted or top-dose-only effect, or another doubt; inactive = no such curve, though single readings can be large; an effect the other way counts as inactive or inconclusive.

Assays:
[1] = molecular target: Tumor susceptibility gene 101 protein (Homo sapiens) (UniProt Q99816); assay: qHTS Validation Assay for Iinhibitors of HIV-1 Budding by Blocking the Interaction of PTAP/TSG101 (AID 485342; calls by dose curve)
Procedure, shortened: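 Tsg101 binding domain (10 uM) with FITC-labeled PTAP peptide (50 nM) in HEPES pH 7.5 buffer, 20 min at r.t. with compounds. Binding measured by fluorescence polarization.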

[2] = qHTS Validation Assay to Find Inhibitors of Chronic Active B-Cell Receptor Signaling (AID 485345; active = well fitted curve in the direction sought with a large enough effect in the main read-out, with a control signal flat, not every such curve was filed as active; note: potency is the fitted concentration of half-maximal effect)
Procedure, shortened: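 TMD8 ABC-DLBCL cells stably carrying doxycycline-inducible IkappaBalpha–green luciferase fusion plus unfused red luciferase; compounds 46 uM to 3 nM, 4 h at 37C with doxycycline. Corrected green/red luminescence ratio normalized to 10 uM MG-132 and basal cell wells; curves fitted.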

[3] = molecular target: Beta-2 adrenergic receptor (Homo sapiens) (UniProt P07550); assay: qHTS validation assay of beta-arrestin-biased ligands of beta2-adrenergic receptor (AID 485366)
Procedure, shortened: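 Tango cells (recombinant beta2-AR with recombinant beta-arrestin; recruitment releases tTA driving luciferase) were treated with compounds titrated up to 46 microM for 18 hr at 37 degrees C. Luminescence gave %Activity, and concentration-response curves were curve-classified.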

[4] = molecular target: Thioredoxin reductase 1, cytoplasmic (Rattus norvegicus) (UniProt O89049); assay: qHTS Assay for Substrates of Mammalian Selenoprotein Thioredoxin Reductase 1 (TrxR1) (AID 488772);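 note: NADPH fluorescence in the first read after selenite addition and not the 8 min delta; series mostly up to about 57 µM; a drop in NADPH fluorescence below the no-compound background marks a TrxR1 substrate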
Procedure, shortened: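 Quantitative HTS in Tris-HCl buffer at pH 7.5 with EDTA and Tween-20, using rat TrxR1, 400 uM NADPH and 400 uM selenite (final). A fall in initial NADPH fluorescence relative to background marked substrate behaviour.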

[5] = molecular target: Thioredoxin reductase 1, cytoplasmic (Rattus norvegicus) (UniProt O89049); assay: qHTS Assay for Inhibitors of Mammalian Selenoprotein Thioredoxin Reductase 1 (TrxR1) (AID 488773); details: Potency: inhibition;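 note: drop in NADPH fluorescence over an 8 min run after selenite addition; series mostly up to about 57 µM; nearly all actives have a fitted effect of over 40% in size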
Procedure, shortened: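 Steps: enzyme (90 nM) plus NADPH (400 uM final), 5 min at ~22 deg C; compound added, 15 min; selenite (400 uM final) added; fluorescence followed for 8 min. Concentration-response curves derived from the normalized delta values.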

[6] = molecular target: Flap endonuclease 1 (Homo sapiens) (UniProt P39748); assay: qHTS Validation Assay for the Inhibitors of Human Flap endonuclease 1 (FEN1) (AID 488816)
Procedure, shortened: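 Human FEN1 (10 nM) preincubated 15 min at room temperature with compounds, then flap DNA substrate added at 50 nM final. Fluorescence read at 0 and 15 min; concentration-response fitted with four-parameter Hill equation.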

[7] = molecular target: M-phase phosphoprotein 8 (Homo sapiens) (UniProt Q99549); assay: qHTS Validation Assay for Inhibitors for MPP8 Chromodomain Interactions with Methylated Histone Tails (AID 488949); note: nearly all actives have a fitted effect of over 55% in size; note: potency is the fitted concentration of half-maximal effect
Procedure, shortened: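 MPP8 (50 nM) was pre-bound to 50 nM biotinylated H3(1-18)K9me3 peptide in PBS pH 7.4 with 0.01% Tween-20. Compounds were then added for 30 min at room temperature, and complex disruption was read by AlphaScreen with streptavidin donor and nickel-chelate acceptor beads.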

[8] = molecular target: Chromobox protein homolog 1 (Homo sapiens) (UniProt P83916); assay: qHTS Validation Assay for Inhibitors of HP1-beta Chromodomain Interactions with Methylated Histone Tails (AID 488953); note: nearly all actives have a fitted effect of over 50% in size; note: potency is the fitted concentration of half-maximal effect
Procedure, shortened: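 50 nM HP1-beta + 50 nM biotin-H3(1-18)K9me3, PBS pH 7.4, 0.01% Tween-20, 30 min RT; compound added, 30 min RT; AlphaScreen beads 10 ug/mL final, 30 min dark; luminescence read.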

[9] = molecular target: Methanococcus maripaludis chaperonin (MmCpn) (UniProt Q6LX38); assay: High-Throughput Screening for Modulators of Cytosolic Chaperonin Activity: MmCpn Primary Screen (AID 488978);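 note: 50 nM MmCpn enzyme hydrolysing 30 µM ATP at 37 °C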
Procedure, shortened: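 MmCpn at 50 nM final was preincubated 5 min at RT with compound. ATP was then added at 30 uM final for 10 min at 37 C. ADP formed was detected by Transcreener HTRF (665/590 nm).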

[10] = molecular target: D(1A) dopamine receptor (Homo sapiens) (UniProt P21728); assay: HTS Assay for Allosteric Agonists of the Human D1 Dopamine Receptor: Primary Screen for Agonists (AID 488981)
Procedure, shortened: (§1)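 Tetracycline-induced HEK293 Trex D1 cells with forced coupling to calcium, loaded with no-wash calcium dye; kinetic fluorescence read 180 s after compound addition for agonism, then a further 180 s after an EC20 dopamine challenge for potentiation.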

[11] = molecular target: D(1A) dopamine receptor (Homo sapiens) (UniProt P21728); assay: HTS Assay for Allosteric Agonists of the Human D1 Dopamine Receptor: Primary Screen for Potentiators (AID 488982)
Procedure, shortened: as §1

[12] = molecular target: D(1A) dopamine receptor (Homo sapiens) (UniProt P21728); assay: HTS Assay for Allosteric Agonists of the Human D1 Dopamine Receptor: Primary Screen for Antagonists (AID 488983);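 note: calcium flux response to an EC80 dopamine challenge measured with no-wash dye; nearly all actives have a fitted effect of over 65% in size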; note: potency is the fitted concentration of half-maximal effect
Procedure, shortened: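 Cells are induced with tetracycline and incubated overnight at 30 C, then loaded with calcium dye for 30 to 90 minutes at room temperature. Compound addition is followed by a 180 s read, then an EC80 dopamine addition and another 180 s read.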

[13] = Validation screen for small molecules that induce genotoxicity in human embryonic kidney (HEK293T) cells expressing luciferase-tagged ELG1 (AID 493106)
Procedure, shortened: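 Luminescence from an ELG1-luciferase fusion serves as the read-out, rising when genetic stress elevates ELG1 protein. HEK293T reporter cells (2,000 per well) received 23 nL compound, incubated 16 hr at 37 °C, then ONE-Glo for 30 min at room temperature.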

[14] = Quantitative high throughput screen for delayed death inhibitors of the malarial parasite plastid, 96 hour incubation (AID 488745); note: nearly all actives have a fitted effect of over 70% in size; note: potency is the fitted concentration of half-maximal effect
Procedure, shortened: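 Infected erythrocytes were added to compound in Albumax-supplemented RPMI 1640 at 0.1% parasitemia and 2% hematocrit (final), incubated 96 h at 37 C under 5% CO2, then luciferase reagent was added and luminescence measured.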

[15] = Quantitative high throughput screen for delayed death inhibitors of the malarial parasite plastid, 48 hour incubation (AID 488752); note: nearly all actives have a fitted effect of over 65% in size; note: potency is the fitted concentration of half-maximal effect
Procedure, shortened: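 Readout is firefly luciferase luminescence from a reporter integrated into the parasite genome, with lower signal taken as inhibited growth. Infected red cells (0.1% parasitemia, 2% hematocrit final) are cultured with compound for one 48 h cycle at 37 C.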

[16] = molecular target: Transient receptor potential cation channel subfamily V member 1 (Homo sapiens) (UniProt Q8NER1); assay: HTS Assay for Compounds that Act as Enhancers of the Vanilloid Receptor 1 (AID 488979)
Procedure, shortened: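 TRPV1 cells loaded with Fluo-8 calcium dye; compound added and Ca2+ signal (ex 480/em 520 nm) followed 3 min, then capsaicin at EC20 added and read 2 more min to detect enhancement.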

[17] = molecular target: Thyrotropin receptor (Homo sapiens) (UniProt P16473); assay: qHTS Assay for Antagonists of the Thyroid Stimulating Hormone Receptor (AID 488980); note: series mostly up to about 58 µM
Procedure, shortened: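 TSHR-transfected HEK293 cells (2000/well) in HEPES-buffered HBSS with 70 uM RO 20-1724 were stimulated with 4 nM TSH (EC80, final) in the presence of compound. cAMP was measured by HTRF competition after lysis and 30 min at RT.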

[18] = molecular target: ATP-dependent 6-phosphofructokinase (Trypanosoma brucei brucei) (UniProt O15648); assay: qHTS Assay to Find Inhibitors of T. brucei phosphofructokinase: hit validation (AID 492961); note: series mostly up to about 51 µM
Procedure, shortened: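 Luminescence from ADP-Glo reports ADP generated as T. brucei PFK (1.25 nM) phosphorylates 0.5 mM fructose-6-phosphate using 0.1 mM ATP. Reactions ran 45 min at room temperature, pH 8.0.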

[19] = molecular target: ATP-dependent 6-phosphofructokinase (Trypanosoma brucei brucei) (UniProt O15648); assay: qHTS Validation Assay to Find Inhibitors of T. brucei phosphofructokinase (AID 485368); details: outcome: dose series up to 57.5 µM
Procedure, shortened: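 Compounds (up to 57 uM, titration series) were pinned into substrate buffer, then 1.25 nM PFK added; after 45 min at room temperature, ADP product was quantified by ADP-Glo luminescence and concentration-response curves fitted.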

Measured: Potency

Chain of Tumor susceptibility gene 101 protein (Homo sapiens) (Q99816 whole entry, looked up, the tested form may be a part): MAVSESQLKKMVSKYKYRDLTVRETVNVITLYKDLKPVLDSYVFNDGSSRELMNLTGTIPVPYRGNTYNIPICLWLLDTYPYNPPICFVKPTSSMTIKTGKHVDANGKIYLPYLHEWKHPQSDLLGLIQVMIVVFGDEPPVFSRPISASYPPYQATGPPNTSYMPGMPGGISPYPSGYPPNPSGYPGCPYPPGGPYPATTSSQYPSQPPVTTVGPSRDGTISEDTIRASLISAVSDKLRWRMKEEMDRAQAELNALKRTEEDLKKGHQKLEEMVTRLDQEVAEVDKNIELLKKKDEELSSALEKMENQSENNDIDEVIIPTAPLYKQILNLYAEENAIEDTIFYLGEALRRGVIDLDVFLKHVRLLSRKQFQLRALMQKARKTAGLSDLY
Chain of Transient receptor potential cation channel subfamily V member 1 (Homo sapiens) (Q8NER1 whole entry, looked up): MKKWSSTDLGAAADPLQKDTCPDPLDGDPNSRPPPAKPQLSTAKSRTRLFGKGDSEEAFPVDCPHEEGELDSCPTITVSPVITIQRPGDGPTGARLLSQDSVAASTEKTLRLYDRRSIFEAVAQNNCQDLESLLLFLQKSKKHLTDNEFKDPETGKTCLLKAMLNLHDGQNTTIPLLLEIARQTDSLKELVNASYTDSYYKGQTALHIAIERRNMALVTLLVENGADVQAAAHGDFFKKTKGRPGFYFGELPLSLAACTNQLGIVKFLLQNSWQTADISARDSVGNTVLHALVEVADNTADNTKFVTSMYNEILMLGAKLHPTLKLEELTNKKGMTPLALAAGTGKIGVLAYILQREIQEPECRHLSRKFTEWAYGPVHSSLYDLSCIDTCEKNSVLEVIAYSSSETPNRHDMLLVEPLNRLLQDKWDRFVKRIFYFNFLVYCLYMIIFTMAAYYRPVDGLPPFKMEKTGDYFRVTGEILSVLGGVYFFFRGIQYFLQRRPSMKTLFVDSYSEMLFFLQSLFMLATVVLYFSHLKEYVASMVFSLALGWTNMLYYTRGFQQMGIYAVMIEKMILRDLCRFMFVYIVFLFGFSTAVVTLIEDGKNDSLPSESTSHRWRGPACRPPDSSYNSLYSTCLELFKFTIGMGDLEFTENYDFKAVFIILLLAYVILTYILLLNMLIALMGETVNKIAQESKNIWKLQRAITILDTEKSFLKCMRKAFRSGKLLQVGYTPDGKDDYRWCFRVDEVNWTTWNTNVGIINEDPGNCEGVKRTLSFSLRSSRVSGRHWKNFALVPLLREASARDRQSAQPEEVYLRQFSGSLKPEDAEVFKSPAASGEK
Chain of M-phase phosphoprotein 8 (Homo sapiens) (Q99549 whole entry, looked up): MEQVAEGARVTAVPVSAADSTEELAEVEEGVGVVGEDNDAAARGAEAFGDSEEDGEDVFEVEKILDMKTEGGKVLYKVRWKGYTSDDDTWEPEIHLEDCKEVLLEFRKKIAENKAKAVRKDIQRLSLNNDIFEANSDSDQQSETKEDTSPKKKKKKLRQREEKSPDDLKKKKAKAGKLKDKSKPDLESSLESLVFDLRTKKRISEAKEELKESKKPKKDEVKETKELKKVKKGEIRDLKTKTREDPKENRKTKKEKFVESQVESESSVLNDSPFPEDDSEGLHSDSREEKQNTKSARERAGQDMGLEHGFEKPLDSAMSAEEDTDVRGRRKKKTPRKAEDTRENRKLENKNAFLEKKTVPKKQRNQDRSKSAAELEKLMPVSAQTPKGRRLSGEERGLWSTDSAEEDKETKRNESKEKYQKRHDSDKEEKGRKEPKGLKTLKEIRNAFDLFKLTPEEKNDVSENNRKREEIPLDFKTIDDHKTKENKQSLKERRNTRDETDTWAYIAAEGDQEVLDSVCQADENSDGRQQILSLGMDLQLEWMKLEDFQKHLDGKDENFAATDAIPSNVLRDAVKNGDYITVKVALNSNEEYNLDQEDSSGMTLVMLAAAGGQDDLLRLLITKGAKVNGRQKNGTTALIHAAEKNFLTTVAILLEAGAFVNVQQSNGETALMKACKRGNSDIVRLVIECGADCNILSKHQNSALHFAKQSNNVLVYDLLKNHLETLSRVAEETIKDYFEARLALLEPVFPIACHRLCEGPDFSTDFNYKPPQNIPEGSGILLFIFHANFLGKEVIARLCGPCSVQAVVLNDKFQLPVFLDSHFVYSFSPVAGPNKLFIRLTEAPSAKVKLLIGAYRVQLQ
Chain of D(1A) dopamine receptor (Homo sapiens) (P21728 whole entry, looked up): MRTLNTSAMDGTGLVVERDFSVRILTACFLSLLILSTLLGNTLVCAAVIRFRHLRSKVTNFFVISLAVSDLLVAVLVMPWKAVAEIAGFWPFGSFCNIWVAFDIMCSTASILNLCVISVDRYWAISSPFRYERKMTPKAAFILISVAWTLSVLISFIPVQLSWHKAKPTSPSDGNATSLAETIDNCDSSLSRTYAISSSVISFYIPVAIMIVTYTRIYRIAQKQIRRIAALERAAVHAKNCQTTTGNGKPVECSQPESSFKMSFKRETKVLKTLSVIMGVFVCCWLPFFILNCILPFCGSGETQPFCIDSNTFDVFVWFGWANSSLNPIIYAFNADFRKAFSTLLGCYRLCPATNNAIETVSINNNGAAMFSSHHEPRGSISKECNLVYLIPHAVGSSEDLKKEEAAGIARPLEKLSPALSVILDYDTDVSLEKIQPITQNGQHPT
Chain of Thioredoxin reductase 1, cytoplasmic (Rattus norvegicus) (O89049 whole entry, looked up): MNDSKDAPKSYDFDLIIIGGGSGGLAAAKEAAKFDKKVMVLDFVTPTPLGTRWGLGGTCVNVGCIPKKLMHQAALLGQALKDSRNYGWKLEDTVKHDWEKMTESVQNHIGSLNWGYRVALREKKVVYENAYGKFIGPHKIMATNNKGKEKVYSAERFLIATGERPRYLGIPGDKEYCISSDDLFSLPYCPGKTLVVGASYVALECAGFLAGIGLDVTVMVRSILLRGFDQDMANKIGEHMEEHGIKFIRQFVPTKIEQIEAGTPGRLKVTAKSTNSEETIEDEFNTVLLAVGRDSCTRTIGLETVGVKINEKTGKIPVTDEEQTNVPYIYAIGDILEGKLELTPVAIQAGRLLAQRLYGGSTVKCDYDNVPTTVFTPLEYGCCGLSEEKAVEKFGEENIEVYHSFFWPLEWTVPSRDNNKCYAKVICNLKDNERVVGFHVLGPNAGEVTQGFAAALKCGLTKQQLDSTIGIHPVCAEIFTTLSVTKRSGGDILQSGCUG
Chain of Chromobox protein homolog 1 (Homo sapiens) (P83916 whole entry, looked up): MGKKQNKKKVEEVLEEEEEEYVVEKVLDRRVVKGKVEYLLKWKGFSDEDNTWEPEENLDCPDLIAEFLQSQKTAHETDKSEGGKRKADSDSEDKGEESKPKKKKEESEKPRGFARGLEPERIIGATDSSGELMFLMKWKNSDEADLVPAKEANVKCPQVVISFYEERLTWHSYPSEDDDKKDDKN
Chain of ATP-dependent 6-phosphofructokinase (Trypanosoma brucei brucei) (O15648 whole entry, looked up): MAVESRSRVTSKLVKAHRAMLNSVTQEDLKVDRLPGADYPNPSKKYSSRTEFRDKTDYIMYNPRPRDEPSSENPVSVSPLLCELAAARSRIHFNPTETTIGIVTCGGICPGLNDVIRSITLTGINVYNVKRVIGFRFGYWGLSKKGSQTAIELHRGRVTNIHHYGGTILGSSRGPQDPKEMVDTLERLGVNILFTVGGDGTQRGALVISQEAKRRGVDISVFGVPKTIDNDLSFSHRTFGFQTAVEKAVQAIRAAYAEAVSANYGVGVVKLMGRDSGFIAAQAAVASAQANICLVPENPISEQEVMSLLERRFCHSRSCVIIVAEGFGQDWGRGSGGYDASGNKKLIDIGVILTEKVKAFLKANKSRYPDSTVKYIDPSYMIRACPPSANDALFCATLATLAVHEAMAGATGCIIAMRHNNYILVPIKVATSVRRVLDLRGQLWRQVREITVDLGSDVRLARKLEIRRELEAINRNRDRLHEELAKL
Chain of Flap endonuclease 1 (Homo sapiens) (P39748 whole entry, looked up): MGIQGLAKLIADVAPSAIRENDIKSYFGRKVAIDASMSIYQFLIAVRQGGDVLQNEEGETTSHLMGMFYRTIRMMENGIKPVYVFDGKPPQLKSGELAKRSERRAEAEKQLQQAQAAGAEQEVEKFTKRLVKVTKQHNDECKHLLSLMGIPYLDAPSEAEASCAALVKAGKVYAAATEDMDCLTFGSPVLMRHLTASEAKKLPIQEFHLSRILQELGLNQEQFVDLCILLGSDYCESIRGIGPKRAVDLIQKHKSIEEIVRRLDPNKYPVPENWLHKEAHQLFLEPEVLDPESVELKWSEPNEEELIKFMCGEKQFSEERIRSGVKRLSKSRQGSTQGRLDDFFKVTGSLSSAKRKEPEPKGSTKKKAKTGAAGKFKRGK
Chain of Methanococcus maripaludis chaperonin (MmCpn) (Q6LX38 1-543): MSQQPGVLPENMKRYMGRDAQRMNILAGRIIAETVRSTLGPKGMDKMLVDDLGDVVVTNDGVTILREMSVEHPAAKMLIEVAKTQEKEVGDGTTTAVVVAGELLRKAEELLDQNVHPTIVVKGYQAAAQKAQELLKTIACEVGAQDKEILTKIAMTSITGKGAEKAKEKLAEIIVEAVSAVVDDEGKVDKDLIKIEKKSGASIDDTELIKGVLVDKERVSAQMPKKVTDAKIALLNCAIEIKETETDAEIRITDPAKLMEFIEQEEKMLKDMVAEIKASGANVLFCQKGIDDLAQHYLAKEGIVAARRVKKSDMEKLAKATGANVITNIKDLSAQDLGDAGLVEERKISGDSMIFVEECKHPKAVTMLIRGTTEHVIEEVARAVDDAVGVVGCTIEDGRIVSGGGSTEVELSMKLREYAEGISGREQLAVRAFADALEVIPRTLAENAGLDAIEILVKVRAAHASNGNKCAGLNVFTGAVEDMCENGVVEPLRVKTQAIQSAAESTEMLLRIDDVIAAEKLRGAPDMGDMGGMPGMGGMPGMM

NC(=O)c1cn(Cc2c(F)cccc2F)nn1
active: [8] 0.006 µM
not listed: [14] | [15] | [16] | [17] | [18] | [19]
inactive: all other assays above

CCn1ccnc1CC1COc2ccccc2O1 (configuration not stated)
not listed: [18] | [19]
inactive: all other assays above

CCCCOCCOCCOCc1cc2c(cc1CCC)OCO2
inactive: [18]

O=C1NCN(c2ccccc2)C12CCN(CCCC(c1ccc(F)cc1)c1ccc(F)cc1)CC2
active: [7] 14.1 µM | [8] 39.8 µM
not listed: [2] | [4] | [12] | [14] | [15] | [18]
inactive: all other assays above

CCOC(=O)C1=C(C)NC(C)=C(C(=O)OC)C1c1cccc([N+](=O)[O-])c1 (configuration not stated)
active: [2] 9.2 µM
not listed: [8] | [11] | [12] | [14] | [15] | [18] | [19]
inactive: all other assays above

CNCCCN1c2ccccc2CCc2ccccc21
inactive: [1] | [2] | [19] | [4] | [9] | [17] | [10] | [11] | [18] | [13]

CC(C)NNC(=O)c1ccncc1
not listed: [13] | [14] | [18] | [19]
inactive: all other assays above

CCO/C([O-])=N/c1c[n+](N2CCOCC2)no1
not listed: [5] | [13] | [14]
inactive: all other assays above

COC(=O)[C@@H](N)Cc1ccc(O)c(O)c1
not listed: [4] | [5]
inactive: all other assays above

C[N+](C)(C)CCCCCCCCCC[N+](C)(C)C
active: [14] 0.329 µM | [15] 1.04 µM
not listed: [5] | [6] | [9] | [18]
inactive: all other assays above

CC[N+](C)(C)c1cccc(O)c1
not listed: [5] | [6] | [13] | [14] | [18]
inactive: all other assays above

CN(C)CCCN1c2ccccc2Sc2ccccc21
inactive: [1] | [3] | [14] | [15] | [4] | [5] | [6] | [7] | [9] | [11]
active: [12] 5.01 µM

C[C@]12CCC(=O)C=C1CC[C@@H]1[C@@H]2CC[C@@]2(C)[C@H]1CC[C@]2(O)C(=O)CO
not listed: [2] | [6] | [18]
inactive: all other assays above

COC(=O)[C@H]1[C@H]2C[C@@H]3c4[nH]c5cc(OC)ccc5c4CCN3C[C@H]2C[C@@H](OC(=O)c2cc(OC)c(OC)c(OC)c2)[C@@H]1OC
active: [14] 0.928 µM | [15] 1.47 µM | [7] 20 µM | [8] 39.8 µM
not listed: [2] | [19]
inactive: all other assays above
